The source made the active and inactive calls. Entries that show only a call come without a potency. Calls come from the whole dose curve; as a rule, active = well fitted activation curve with a large enough effect in the repeat runs; inconclusive = weak or mixed curves; inactive = flat fitted curve, though single readings scatter.
molecular target: KiSS-1 receptor (Homo sapiens) (UniProt Q969F8); experiment: Human kisspeptin (KISS1R) small molecule agonists, calcium flux assay in KISS1R-HEK293 cells (AID 1920064); settings: KISS1R-HEK293, calcium flux fluorescence, agonist; series mostly up to 76.8 µM
Sequence (Q969F8 whole entry, looked up): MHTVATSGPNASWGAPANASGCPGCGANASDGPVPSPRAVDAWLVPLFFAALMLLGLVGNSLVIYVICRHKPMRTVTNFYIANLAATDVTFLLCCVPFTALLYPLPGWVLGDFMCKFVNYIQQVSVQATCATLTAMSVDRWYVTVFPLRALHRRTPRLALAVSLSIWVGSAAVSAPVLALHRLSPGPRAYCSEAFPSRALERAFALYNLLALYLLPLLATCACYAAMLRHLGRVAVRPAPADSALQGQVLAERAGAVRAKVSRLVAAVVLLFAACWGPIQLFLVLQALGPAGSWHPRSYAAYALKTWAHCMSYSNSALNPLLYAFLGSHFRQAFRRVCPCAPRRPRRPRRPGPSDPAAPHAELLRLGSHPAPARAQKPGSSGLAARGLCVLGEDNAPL
Excerpt: National Center for Advancing Translational Sciences [NCATS]
Division of Preclinical Innovation [DPI]
U.S. Environmental Protection Agency [EPA]
National Institutes of Environmental Health Sciences [NIEHS]
National Toxicology Program [NTP]
U.S. Food and Drug Administration [FDA]
Kisspeptin and its receptor KISS1R play key roles in mammalian reproduction due to their involvement in the onset of puberty and control of the hypothalamic-pituitary-gonadal axis such as regulates GnRH release from the hypothalamus. The kisspeptin/KISS1R system also plays a direct role in peripheral organs (including the ovary, testis, uterus, and placenta) and is implicated in reproductive diseases such as miscarriage and polycystic ovary syndrome (PCOS). Abnormal KISS1R activity is associated with abnormal puberty, infertility, endometriosis, and hormone-dependent tumors. The KISS1 receptor (KISS1R, also called GPR54), a G-protein-coupled receptor (GPCR), acts (through phospholipase C) to increase intracellular inositol trisphosphate and then release intracellular calcium stores. Cell-based KISS1R-HEK293 assay is using HEK293 cells that have been genetically engineered to express the human KISS1R, which activity can be measured by calcium signaling. A compound/drug can activate (agonist) KISS1R that can be monitored by levels of intracellular calcium.
KISS1R-HEK293 cells developed by Codex Corp contain human KISS1R gene, which was stably integrated into HEK 293 cells. The compound activation can be detected by fluorescence intensity via calcium flux assay. This cell line has been used to screen the Tox21 10K compound library to identify agonists of KISS1R.
KISS1R-Hek293 cells were dispensed at 1500 cells/4uL/well in 1536-well black wall/clear bottom plates using a multidrop dispenser. After the assay plates were incubated at a 37 C/5% CO2 incubator for 18 hours, 4 microL of Calcium Dye Solution was added to each well. The plates were incubated at 37 C for 1 hour. And then 23 nL of compounds dissolved in DMSO, positive controls, or DMSO only was transferred to the assay plate by a pin tool station. The fluorescence intensity in the plates was measured using FDSS 7000EX kinetic plate reader with a filter set of Ex/Em=480/540 for 3 min at 1 sec intervals. Each test compound was measured at 15 concentrations and in triplicates.

Structure (SMILES)	Potency
CC(=O)CC/C=C(\C)CCC=C(C)C	inactive
Cc1cc(=O)[nH]c(C(C)C)n1	inactive
Oc1ccc(O)cc1	inactive
O=C(C1CCCCC1)N1CC(=O)N2CCc3ccccc3C2C1 (stereo not given)	inactive
CCO[Si](CCCNC(N)=O)(OCC)OCC	inactive
O=C(O)c1ccc(O)cc1	inactive
Cc1cc(C2(c3cc(C)c(O)cc3C)OS(=O)(=O)c3ccccc32)c(C)cc1O	inactive
CC(C)[C@@H]1CC[C@@H](C)C[C@H]1O	inactive
CCCCCCCCCCCCCCCC(=O)OC(C)C	inactive
N=C(N)c1ccc(OCCCCCOc2ccc(C(=N)N)cc2)cc1	inactive
CCCCC(CC)CO (stereo not given)	inactive
C[C@]12CC[C@@H]3c4ccc(O)cc4C[C@@H](CCCCCCCCCS(=O)CCCC(F)(F)C(F)(F)F)[C@H]3[C@@H]1CC[C@@H]2O (stereo not given in full)	inactive
CNC[C@H](O)[C@@H](O)[C@H](O)[C@H](O)CO	inactive
C#C[C@]1(O)CC[C@H]2[C@@H]3CCC4=Cc5oncc5C[C@]4(C)[C@H]3CC[C@@]21C	inactive
CC(C)=CCl	inactive
CCNc1ccccc1	inactive
O=C(c1ccc(O)cc1)c1ccc(O)cc1O	inactive
NC(N)=NC(N)=NCCc1ccccc1	inactive
CCCOC(=O)c1ccccc1	inactive
C/C=C1/CC2C=CC1C2 (stereo not given)	inactive

Structure (SMILES)	Potency
CN(C)c1ccc(C(=C2C=CC(=[N+](C)C)C=C2)c2ccccc2)cc1	inactive
Cc1ccc(C)c(OCCCC(C)(C)C(=O)O)c1	inactive
C#CCN(C)Cc1ccccc1	inactive
O=c1c(O)c(-c2ccc(O)c(O)c2)oc2cc(O)cc(O)c12	inactive
CCCCCCCCCCC(CO)CCCCCCCC (stereo not given)	inactive
O=[Se](O)O	inactive
NC(CO)(CO)CO	inactive
C=CCCCCCCCCCC	inactive
CCCCCCCCCCCCCC(=O)O	inactive
CC(=O)Nc1ccccc1	inactive
CCCCCCCC(=O)OCC(O)CO (stereo not given)	inactive
O=C(O)Cc1c[nH]c2ccccc12	inactive
O=C(OCc1ccccc1)c1ccccc1	inactive
CCc1cc(C(N)=S)ccn1	inactive
CCCCC1(COC(=O)CCC(=O)O)C(=O)N(c2ccccc2)N(c2ccccc2)C1=O	inactive
CC(CCl)OP(=O)(OC(C)CCl)OC(C)CCl (stereo not given)	inactive
Cc1cc(C(C)(C)C)c(O)c(C(C)(C)C)c1	inactive
NCCS(=O)(=O)O	inactive
O=C(O)c1cn(-c2ccc(F)cc2)c2cc(N3CCNCC3)c(F)cc2c1=O	inactive
S=c1nc[nH]c2nc[nH]c12	inactive

Reference: PubChem BioAssay (Tox21)
